Test results from PubChem BioAssay (NCI).
Compounds without any hit were thinned out: in the full panel of roughly 79,000, 15% have a hit. Calls of active or inactive are those of the source. No stated cut-off is given here; in the data, active means growth inhibition above about 70%; inactive means the rest. Where a SMILES comes first, the peptide text is derived from it. The star is where a group is joined. Boc = CC(C)(C)OC(=O)*; OBn = c1ccc(CO*)cc1

Experiment: NCI Yeast Anticancer Drug Screen. Data for the mlh1 rad18 strain (AID 175)
Details: S. cerevisiae mlh1 rad18 strain growth inhibition; at 50.0 µM; active compounds read high
Procedure, shortened: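 Cells of a genetically altered yeast strain, deficient in DNA damage repair, were treated with compound. Their growth was then compared with that of vehicle-treated cultures to give inhibition.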

Row | Structure (SMILES) | growth inhibition
1 | CCCCCCCCCCCCSSC(=S)OC(C)C | 44.5% (inactive)
2 | CN1CCCN(C)CCCN(C)CCCN(C)CCC1 | 11.8% (inactive)
3 | CC(C)CC(NC(=O)OC(C)(C)C)C(=O)NC(CC(=O)OCc1ccccc1)C(=O)OCc1ccccc1 (stereo not drawn) (Boc-Leu-Asp(OBn)-OBn; configuration not given here) | 33.5% (inactive)
4 | CCOc1ccc(OCC)c(NC(=O)OC(C)C)c1 | 12.9% (inactive)
5 | O=Cc1ccc(N2OC(c3ccc([N+](=O)[O-])cc3)C(c3ccc([N+](=O)[O-])cc3)C2c2ccc([N+](=O)[O-])cc2)cc1 (stereo not given) | 28.9% (inactive)
6 | CC(=O)OC(C)(C)c1ccc2c(c1)C(=O)C[C@@H]1[C@](C)(C#N)CCC[C@]21C | 35.5% (inactive)
7 | O=c1c(-c2ccccc2)c(O)on1/C=C1/C=CC=N1 | 1.5% (inactive)
8 | CCOC(=O)NCC(=O)NCC(=O)NCC(N)=O | 7.95% (inactive)
9 | NCCN(CCN)/[N+]([O-])=N/O | 16.9% (inactive)
10 | O=S(=O)(Nc1cccc(C(F)(F)F)c1)c1ccc(F)cc1 | 42.9% (inactive)
11 | CC(O)(CNS(=O)(=O)c1ccccc1)c1ccccc1 (stereo not given) | -16.6% (inactive)
12 | COC(=O)C1C2C=CC(C2)C1C(=O)OC (stereo not given) | 0.1% (inactive)
13 | O=C1OC(=O)C(c2ccccc2)=C1c1ccccc1 | 24.9% (inactive)
14 | c1ccc2c(c1)NC1C3(CCC4CCCCC241)SCCS3 (stereo not given) | -1.15% (inactive)
15 | Cc1cc(C)c(NC(=O)c2c(Cl)c(Cl)c(Cl)c(Cl)c2C(=O)O)c(C)c1 | 0.3% (inactive)
